{"source": "PubChem BioAssay (NCI)", "note": "About 83,000 compounds went through this panel and 20% of them were active in at least one assay; those are over-represented in the sample as a whole.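 In brief: 96-well plates, 48 h treatment, single concentration, percent growth endpoint.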 Calls of active or inactive are those of the source. Rule for the calls: active = growth percent below 10; inactive = the rest."}
{"test_system": "HL-60(TB) leukemia", "test": "NCI-60 one-dose screen, 48 h (100 = growth as untreated, 0 = no growth, -100 = all killed)", "conditions": "10 µM unless noted"}
{"smiles": "CC(C)NC(=O)OCc1c(COC(=O)NC(C)C)c(-c2ccc(Cl)c(Cl)c2)n2c1SCC2", "growth": "7.43% (active)"}
{"smiles": "O=C(O)COc1ccc(F)cc1", "growth": "94.2% (inactive)"}
{"smiles": "O=C(Nc1nc(-c2ccccc2Cl)cs1)c1cc(-c2ccc(Br)cc2)nc2ccccc12", "growth": "37.2% (inactive)"}
{"smiles": "CCCCN(CCCC)c1ccc(C(=NC(C)CCCN(CC)CC)c2ccc(N(C)C)cc2)cc1", "note": "(stereo not given)", "growth": "-32.1% (active)"}
{"smiles": "COc1ccc(/C(=C2\\O[C@@H]([C@H](O)CO)[C@H]3OC(C)(C)O[C@@H]23)c2cc(OC)c(OC)c(OC)c2)cc1O", "growth": "-2.8% (active)"}
{"smiles": "C#Cc1nc(Nc2cc(C)[nH]n2)c2ccccc2n1", "growth": "-38.8% (active)"}
{"smiles": "COc1ccc2c(c1)N(CCO)C1=C(C(=O)OC1)C2c1ccc(OC)c(OC)c1", "note": "(stereo not given)", "growth": "-2.68% (active)"}
{"smiles": "O=C(O)/C=C\\C(=O)Nc1ccc2c(c1)Cc1cc(F)ccc1-2", "growth": "100% (inactive)"}
{"smiles": "CN(C)c1ccc(/C=C(\\C#N)c2nc3ccccc3s2)cc1", "growth": "93.3% (inactive)"}
{"smiles": "CC(C(=O)n1cc(-c2ccccc2)c(-c2ccccc2)c1)c1ccccc1", "note": "(stereo not given)", "growth": "106% (inactive)"}
{"smiles": "Cc1ncc(C(=O)Nc2ccc(CN3CCN(C)CC3)c(C(F)(F)F)c2)cc1C#Cc1c(N)ncc2ccc(C#N)cc12", "growth": "45.8% (inactive)"}
{"smiles": "CN(C)C[C@@H]1CCn2cc(c3ccccc32)C2=C(C(=O)NC2=O)c2cn(c3ccccc23)CCO1", "growth": "-23.5% (active)"}
{"smiles": "O=C1/C(=C\\c2ccc(Cl)cc2)CN(C(=S)Nc2ccccc2)C/C1=C\\c1ccc(Cl)cc1", "growth": "-15.4% (active)"}
{"smiles": "Cc1cc(N2CCN(C)CC2)nc(NCc2cc(Nc3ccnc4cc(Cl)ccc34)ccc2F)n1", "growth": "-53.5% (active)"}
{"smiles": "CCC(C)[C@@H]1NC(=O)[C@@H]2CCCN2C(=O)[C@H](Cc2ccccc2)NC(=O)[C@@H]2CCCN2C(=O)[C@H](Cc2ccccc2)NC(=O)[C@@H]2CCCN2C(=O)[C@H](Cc2ccccc2)NC1=O", "note": "(stereo not given in full)", "growth": "95.6% (inactive)"}
{"smiles": "CSC(=N\\N=C\\c1ccc(N(C)C)cc1)/N=C/N(C)C", "growth": "105% (inactive)"}
{"smiles": "CCOC(=O)C(O)C(O)C(=O)OCC", "note": "(stereo not given)", "growth": "102% (inactive)"}
{"smiles": "CCC(CC)NCCCCCNc1cc(OC)cc2cccnc12", "growth": "110% (inactive)"}
{"smiles": "CCC(c1ccc(OC)cc1)C(CC)c1ccc(O)c(CN2CCCCC2)c1", "note": "(stereo not given)", "growth": "52.6% (inactive)"}
{"smiles": "O=c1cc(Cl)[nH]c(=O)[nH]1", "growth": "91.7% (inactive)"}
{"smiles": "Cc1cc(Cl)ccc1Nc1nc(C(F)(F)F)ccc1C(=O)N/N=C/c1ccc(Cl)cc1", "growth": "-33.8% (active)"}
{"smiles": "CC(=O)Oc1ccc(/C=N/NC(N)=S)nc1", "growth": "64.3% (inactive)"}
{"smiles": "COc1ccc(C)cc1OC", "growth": "94.3% (inactive)"}
{"smiles": "COc1cc2c(c(Br)c1N)-c1cc(Br)c(N)cc1C2=O", "growth": "88.9% (inactive)"}
{"smiles": "COc1ccc(/C=C/C(=O)c2ccc([N+](=O)[O-])cc2)cc1", "growth": "82% (inactive)"}
{"smiles": "COc1ccc(-c2oc(=O)ccc2-c2cc(OC)c(OC)c(OC)c2)cc1O", "growth": "-58.9% (active)"}
{"smiles": "O=C(N/N=C/c1cccc(O)c1O)c1ccccc1", "growth": "19.1% (inactive)"}
{"smiles": "CCOC(=O)CC/C(C)=N\\Nc1ccc([N+](=O)[O-])cc1", "growth": "26.4% (inactive)"}
{"smiles": "CC(=O)Cc1nsc(NC(=O)c2ccoc2COc2ccccc2)n1", "growth": "98.5% (inactive)"}
{"smiles": "N#CC(Cc1cccc2ccccc12)c1cc2ccccc2[nH]1", "note": "(stereo not given)", "growth": "96.4% (inactive)"}
{"smiles": "O=C(CCl)N1c2ccccc2Sc2c1ccc1ccccc21", "growth": "62.7% (inactive)"}
{"smiles": "COc1ccc(S(=O)(=O)Nc2cc(/C=C\\c3cc(OC)c(OC)c(OC)c3)cc(OC)c2OC)cc1OC", "growth": "2.73% (active)"}
{"smiles": "OC(CSc1ccccc1)CN1CCN(c2cccc(Cl)c2)CC1", "note": "(stereo not given)", "growth": "85.7% (inactive)"}
{"smiles": "COc1ccccc1NC1=C(N2CCCCC2)C(=O)c2ccccc2C1=O", "growth": "72.6% (inactive)"}
{"smiles": "O=C(/C=C/c1ccc2ccccc2c1)Nc1ncc(Cc2ccccc2)s1", "growth": "94.4% (inactive)"}
{"smiles": "CN1CCN(Cc2ccc(NC(=O)c3cccc(C#Cc4cnc(N)c5ncccc45)c3F)cc2C(F)(F)F)CC1", "growth": "12% (inactive)"}
{"smiles": "CCCCCCCCc1ccc(OCCOCC[N+](C)(C)CC)cc1", "note": "(tested in a mixture with another compound)", "growth": "2.54% (active)"}
{"smiles": "CCCCCCCCCCCC[n+]1ccccc1", "note": "(tested in a mixture with another compound)", "growth": "-77.6% (active)"}
{"smiles": "CC1(C)C(N(O)C(=O)Nc2ccc(Cl)cc2)N(c2ccc(Cl)cc2)C(=O)N1CC(=O)N/N=C/C=C/c1ccc([N+](=O)[O-])o1", "note": "(stereo not given)", "growth": "-36% (active)"}
{"smiles": "Cc1cccc(C)c1NCc1nc(-c2ccccc2)n[nH]1", "growth": "90.7% (inactive)"}
